Records with an inconclusive call do not appear. The source made the active and inactive calls. Calls come from the whole dose curve; as a rule, active = well fitted curve in the direction sought with a large enough effect; inconclusive = small, poorly fitted or top-dose-only effect, or another doubt; inactive = no such curve, though single readings can be large; an effect the other way counts as inactive or inconclusive.
How the values were obtained:
[1] = Quantitative High-Throughput drug screen in 47 multiple myeloma cell lines against the NCATS MIPE library collection: FR4_PLB cell viability assay (AID 1918924; note: nearly all actives have a fitted effect of over 35% in size; note: potency is the fitted concentration of half-maximal effect)
Method in brief: (§1)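 qHTS of the MIPE 4.0 collection: 500 myeloma cells/well, 48 h drug exposure at 37C in 5% CO2, then CellTiter-Glo for 5 min at room temperature before luminescence reading.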

[2] = Quantitative High-Throughput drug screen in 47 multiple myeloma cell lines against the NCATS MIPE library collection: Delta47_JCRB cell viability assay (AID 1918925; note: nearly all actives have a fitted effect of over 45% in size; note: potency is the fitted concentration of half-maximal effect)
Method in brief: (§2)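 We plated 500 myeloma cells per well, pinned in MIPE 4.0 compounds, and incubated for 48 hours at 37C. ATP was then quantified with CellTiter-Glo, with DMSO and media-only wells defining 100% and 0%.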

[3] = Quantitative High-Throughput drug screen in 47 multiple myeloma cell lines against the NCATS MIPE library collection: EJM_DSMZ cell viability assay (AID 1918926; note: nearly all actives have a fitted effect of over 30% in size; note: potency is the fitted concentration of half-maximal effect)
Method in brief: as §2

[4] = Quantitative High-Throughput drug screen in 47 multiple myeloma cell lines against the NCATS MIPE library collection: AMO1_DSMZ cell viability assay (AID 1918927; note: nearly all actives have a fitted effect of over 30% in size; note: potency is the fitted concentration of half-maximal effect)
Method in brief: as §2

[5] = Quantitative High-Throughput drug screen in 47 multiple myeloma cell lines against the NCATS MIPE library collection: ARP1_JJKsccF8 cell viability assay (AID 1918928; note: nearly all actives have a fitted effect of over 40% in size; note: potency is the fitted concentration of half-maximal effect)
Method in brief: (§3)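 500 cells/well; MIPE 4.0 library pinned in; 48 h, 37 °C, 5% CO2; CellTiter-Glo ATP luminescence. Controls: DMSO = 100% viability, medium only = 0%.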

[6] = Quantitative High-Throughput drug screen in 47 multiple myeloma cell lines against the NCATS MIPE library collection: ARD_JJKsccE7 cell viability assay (AID 1918929; note: potency is the fitted concentration of half-maximal effect)
Method in brief: as §2

[7] = Quantitative High-Throughput drug screen in 47 multiple myeloma cell lines against the NCATS MIPE library collection: Karpas620_DSMZ cell viability assay (AID 1918959); note: nearly all actives have a fitted effect of over 30% in size; note: potency is the fitted concentration of half-maximal effect
Method in brief: as §1

[8] = Quantitative High-Throughput drug screen in 47 multiple myeloma cell lines against the NCATS MIPE library collection: KMM1_JCRB cell viability assay (AID 1918960); note: nearly all actives have a fitted effect of over 30% in size; note: potency is the fitted concentration of half-maximal effect
Method in brief: as §3

[9] = Primary redox qHTS assay for identification of artifact compounds. (AID 1845223)
Method in brief: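 Redox-cycling detection via DTT (250 uM final) oxidation coupled to Amplex Red (25 uM)/HRP (250 mU/mL) in HBSS. 15 min preincubation plus 30 min after DTT, room temperature. Ex/Em 525/598 nm; 4-parameter Hill fit against DMSO and 10 uM DA3003.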

[10] = test system: Nanoluciferase (engineered Oplophorus gracilirostris luciferase); test: Primary Nanoluciferase (NLuc) qHTS assay for identification of artifact compounds. (AID 1845222); note: series mostly up to about 54 µM
Method in brief: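 Luminescence read-out of secreted NLuc in S16 cell conditioned medium (1:55); compounds tested with 15 min RT preincubation, then Nano-Glo substrate 1:100, 5 min. % inhibition vs no-enzyme and DMSO controls, 4-parameter Hill fit.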

Compound | Potency [1] | Potency [2] | Potency [3] | Potency [4] | Potency [5] | Potency [6] | Potency [7] | Potency [8] | Potency [9] | outcome [10]
CCNC(=O)Nc1ccc(-c2nc3c(c(N4CCOC[C@H]4C)n2)CCN(C2COC2)C3)cc1 | 935 nM (active) | 743 nM (active) | 7430 nM (active) | 1320 nM (active) | 743 nM (active) | 1050 nM (active) | 16600 nM (active) | – | – | –
C=C(C)[C@@H]1CC[C@]2(C(=O)O)CC[C@]3(C)[C@H](CC[C@@H]4[C@@]5(C)CC[C@H](O)C(C)(C)[C@@H]5CC[C@]43C)[C@@H]12 | inactive | inactive | inactive | inactive | inactive | inactive | inactive | inactive | – | –
COc1cc(CCc2cc(NC(=O)c3ccc(N4C[C@@H](C)N[C@@H](C)C4)cc3)n[nH]2)cc(OC)c1 | 18700 nM (active) | 14800 nM (active) | 18700 nM (active) | 18700 nM (active) | 18700 nM (active) | 16600 nM (active) | 20900 nM (active) | 18700 nM (active) | inactive | –
CC(=O)OCC(=O)[C@@]1(O)CC[C@H]2[C@@H]3CCC4=CC(=O)CC[C@]4(C)[C@@H]3C(=O)C[C@@]21C | inactive | inactive | inactive | inactive | inactive | inactive | inactive | inactive | – | –
COc1cc2c(Nc3ccc(Cl)c(Cl)c3F)ncnc2cc1OCC1C[C@@H]2CN(C)C[C@H]2C1 | 14800 nM (active) | 2350 nM (active) | 2960 nM (active) | 8330 nM (active) | 8330 nM (active) | 13200 nM (active) | 4180 nM (active) | 18700 nM (active) | – | –
COc1ccc([C@@H]2CNC(=O)C2)cc1OC1CCCC1 | inactive | 3720 nM (active) | inactive | inactive | inactive | inactive | inactive | – | – | –
O=C(C=Cc1ccc(CN(CCO)CCc2c[nH]c3ccccc23)cc1)NO | 74.3 nM (active) | 105 nM (active) | 235 nM (active) | 93.5 nM (active) | 83.3 nM (active) | 93.5 nM (active) | 148 nM (active) | 105 nM (active) | – | –
CCOC(=O)[C@H](CCc1ccccc1)N[C@@H](C)C(=O)N1[C@@H](C(=O)O)C[C@H]2CCC[C@@H]21 | 18700 nM (active) | 8330 nM (active) | 20900 nM (active) | 7430 nM (active) | 20900 nM (active) | 9350 nM (active) | 8330 nM (active) | 7430 nM (active) | – | –
C=Cc1c(C)c2cc3nc(cc4[nH]c(cc5nc(cc1[nH]2)C(C)=C5CCC(=O)O)c(CCC(=O)OC)c4C)[C@@]1(C)C3=CC=C(C(=O)OC)[C@H]1C(=O)OC | 662 nM (active) | 132 nM (active) | 37.2 nM (active) | 93.5 nM (active) | 743 nM (active) | 296 nM (active) | 187 nM (active) | 187 nM (active) | – | –
CC(=O)[C@]1(O)Cc2c(O)c3c(c(O)c2[C@@H](O[C@H]2C[C@H](N)[C@@H](O)[C@H](C)O2)C1)C(=O)c1ccccc1C3=O | 469 nM (active) | 105 nM (active) | 118 nM (active) | 833 nM (active) | 264 nM (active) | 3320 nM (active) | – | – | – | –
O=C1CSC(=O)N1C(CCc1ccncc1)COc1ccc(-c2cccc([N+](=O)[O-])c2)cc1 (centres undefined) | 18700 nM (active) | 4180 nM (active) | 935 nM (active) | inactive | 3320 nM (active) | inactive | inactive | inactive | – | –
Cc1cc(Nc2ncc3c(n2)N(C)C(=O)N(c2cc(NC(=O)c4cccc(C(F)(F)F)c4)ccc2C)C3)n(C)n1 | 418 nM (active) | 209 nM (active) | 662 nM (active) | 833 nM (active) | 743 nM (active) | 935 nM (active) | 1480 nM (active) | 1180 nM (active) | – | –
CC(C)C[C@H](NC(=O)[C@@H](NC(=O)c1cccc(-c2ccccc2)n1)[C@@H](C)O)B(O)O | 20.9 nM (active) | 16.6 nM (active) | 46.9 nM (active) | – | – | – | 14.8 nM (active) | 7.4 nM (active) | – | inactive
C=CC(=O)Nc1ccc2ncnc(Nc3ccc(OCc4cccc(F)c4)c(Cl)c3)c2c1 | 6620 nM (active) | 187 nM (active) | 5260 nM (active) | – | 296 nM (active) | 41.8 nM (active) | 41.8 nM (active) | 148 nM (active) | inactive | –
C=CCNC1=C2C[C@@H](C)C[C@H](OC)[C@@H](O)[C@@H](C)C=C(C)[C@H](OC(N)=O)[C@@H](OC)C=CC=C(C)C(=O)NC(=CC1=O)C2=O | 662 nM (active) | 1050 nM (active) | 4180 nM (active) | 93.5 nM (active) | 148 nM (active) | 93.5 nM (active) | 1870 nM (active) | – | – | –
Cc1cnc(Nc2ccc(N3CCN(C)CC3)cc2)nc1Nc1cccc(S(=O)(=O)NC(C)(C)C)c1 | 16600 nM (active) | 1480 nM (active) | 3320 nM (active) | 1180 nM (active) | 3720 nM (active) | 590 nM (active) | 3720 nM (active) | 1660 nM (active) | – | –
CN[C@@H]1C[C@H]2O[C@@](C)([C@H]1OC)n1c3ccccc3c3c4c(c5c6ccccc6n2c5c31)C(=O)N[C@H]4O | 2090 nM (active) | 46.9 nM (active) | 526 nM (active) | 332 nM (active) | 833 nM (active) | 148 nM (active) | 590 nM (active) | – | – | –
